Test results taken from the supplement of paper PMC8728848.
About 410 targets per protein were measured; listed, in parts, are those with the strongest signals and a random draw of the rest.

What was measured:
Assay in all cases: glycan array binding signal (z-score within array); higher = stronger binding
Details in all cases: glycan notation: IUPAC condensed, linker removed
Fuc(a1-2)Gal(b1-3)GalNAc = molecular target: Fuc(a1-2)Gal(b1-3)GalNAc
Outline: (§1)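 The Consortium for Functional Glycomics database supplied 3228 glycan arrays, of which those lacking an available protein sequence were dropped. The binding signal, a within-array Z-score, was averaged across arrays of the same protein sequence and across linkers. Negative scores can be read as non-binding.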

Fuc(a1-2)Gal(b1-4)GlcNAc = molecular target: Fuc(a1-2)Gal(b1-4)GlcNAc
Outline: as §1

[1] = molecular target: Fuc(a1-2)Gal(b1-4)GlcNAc(b1-3)Gal(b1-4)GlcNAc
Outline: as §1

[2] = molecular target: Fuc(a1-2)[Gal(a1-3)]Gal(b1-4)[Fuc(a1-3)]GlcNAc
Outline: as §1

[3] = molecular target: Gal(b1-3)GalNAc(b1-4)Gal(b1-4)Glc
Outline: as §1

[4] = molecular target: Gal(b1-3)[Fuc(a1-4)]GlcNAc(b1-3)Gal(b1-4)GlcNAc
Outline: as §1

Gal(b1-4)Glc = molecular target: Gal(b1-4)Glc
Outline: as §1

[5] = molecular target: Gal(b1-4)GlcNAc(b1-3)Gal(b1-4)Glc
Outline: as §1

[6] = molecular target: Gal(b1-4)GlcNAc(b1-3)Gal(b1-4)GlcNAc(b1-3)Gal(b1-4)GlcNAc
Outline: as §1

[7] = molecular target: Gal(b1-4)GlcNAc(b1-3)GalNAc
Outline: as §1

[8] = molecular target: GlcNAc(b1-4)GlcNAc(b1-4)GlcNAc(b1-4)GlcNAc(b1-4)GlcNAc(b1-4)GlcNAc
Outline: as §1

[9] = molecular target: Neu5Ac(a2-3)Gal(b1-3)[Fuc(a1-4)]GlcNAc(b1-3)Gal(b1-4)[Fuc(a1-3)]GlcNAc
Outline: as §1

[10] = molecular target: Neu5Ac(a2-3)GalNAc(b1-4)GlcNAc
Outline: as §1

[11] = molecular target: Neu5Ac(a2-6)Gal(b1-4)GlcNAc(b1-3)Gal(b1-4)[Fuc(a1-3)]GlcNAc(b1-3)Gal(b1-4)[Fuc(a1-3)]GlcNAc
Outline: as §1

[12] = molecular target: Neu5Gc(a2-3)Gal(b1-3)[Fuc(a1-4)]GlcNAc
Outline: as §1

Neu5Gc(a2-3)Gal(b1-4)Glc = molecular target: Neu5Gc(a2-3)Gal(b1-4)Glc
Outline: as §1

[13] = molecular target: Fuc(a1-2)Gal(b1-4)[Fuc(a1-3)]GlcNAc(b1-3)Gal(b1-4)[Fuc(a1-3)]GlcNAc
Outline: as §1

Fuc(a1-2)GlcNAc = molecular target: Fuc(a1-2)GlcNAc
Outline: as §1

[14] = molecular target: Fuc(a1-3)[Gal3S(b1-4)]GlcNAc
Outline: as §1

[15] = molecular target: Gal(b1-3)[Fuc(a1-4)]GlcNAc(b1-3)Gal(b1-4)[Fuc(a1-3)]GlcNAc
Outline: as §1

[16] = molecular target: Gal(b1-4)GlcNAc(b1-3)Gal(b1-4)[Fuc(a1-3)]GlcNAc(b1-3)Gal(b1-4)[Fuc(a1-3)]GlcNAc
Outline: as §1

Gal3S(b1-4)Glc = molecular target: Gal3S(b1-4)Glc
Outline: as §1

Gal3S(b1-4)GlcNAc6S = molecular target: Gal3S(b1-4)GlcNAc6S
Outline: as §1

Gal3S6S(b1-4)GlcNAc6S = molecular target: Gal3S6S(b1-4)GlcNAc6S
Outline: as §1

[17] = molecular target: GlcNAc(b1-2)Gal(b1-3)GalNAc
Outline: as §1

Kdn(a2-3)Gal(b1-4)GlcNAc = molecular target: Kdn(a2-3)Gal(b1-4)GlcNAc
Outline: as §1

Man(a1-3)[Man(a1-6)]Man = molecular target: Man(a1-3)[Man(a1-6)]Man
Outline: as §1

[18] = molecular target: Neu5Ac(a2-3)Gal(b1-3)GalNAc6S
Outline: as §1

[19] = molecular target: Neu5Ac(a2-3)Gal(b1-4)GlcNAc(b1-3)Gal(b1-4)GlcNAc
Outline: as §1

[20] = molecular target: Neu5Ac(a2-6)Gal(b1-4)GlcNAc(b1-2)Man(a1-3)[Neu5Ac(a2-6)Gal(b1-4)GlcNAc(b1-2)Man(a1-6)]Man(b1-4)GlcNAc(b1-4)GlcNAc
Outline: as §1

[21] = molecular target: Neu5Ac(a2-6)Gal(b1-4)GlcNAc6S
Outline: as §1

[22] = molecular target: Neu5Ac9Ac(a2-6)Gal(b1-4)GlcNAc
Outline: as §1

Binder | glycan array binding signal (z-score) (Fuc(a1-2)Gal(b1-3)GalNAc) | glycan array binding signal (z-score) (Fuc(a1-2)Gal(b1-4)GlcNAc) | glycan array binding signal (z-score) [1] | glycan array binding signal (z-score) [2] | glycan array binding signal (z-score) [3] | glycan array binding signal (z-score) [4] | glycan array binding signal (z-score) (Gal(b1-4)Glc) | glycan array binding signal (z-score) [5] | glycan array binding signal (z-score) [6] | glycan array binding signal (z-score) [7] | glycan array binding signal (z-score) [8] | glycan array binding signal (z-score) [9] | glycan array binding signal (z-score) [10] | glycan array binding signal (z-score) [11] | glycan array binding signal (z-score) [12] | glycan array binding signal (z-score) (Neu5Gc(a2-3)Gal(b1-4)Glc) | glycan array binding signal (z-score) [13] | glycan array binding signal (z-score) (Fuc(a1-2)GlcNAc) | glycan array binding signal (z-score) [14] | glycan array binding signal (z-score) [15] | glycan array binding signal (z-score) [16] | glycan array binding signal (z-score) (Gal3S(b1-4)Glc) | glycan array binding signal (z-score) (Gal3S(b1-4)GlcNAc6S) | glycan array binding signal (z-score) (Gal3S6S(b1-4)GlcNAc6S) | glycan array binding signal (z-score) [17] | glycan array binding signal (z-score) (Kdn(a2-3)Gal(b1-4)GlcNAc) | glycan array binding signal (z-score) (Man(a1-3)[Man(a1-6)]Man) | glycan array binding signal (z-score) [18] | glycan array binding signal (z-score) [19] | glycan array binding signal (z-score) [20] | glycan array binding signal (z-score) [21] | glycan array binding signal (z-score) [22]
STA (Solanum tuberosum), Q9S8M0 (protein) NASPPSPSPLPYPQCGMKKGGGKCIKTGECCSIWGWCGTTNAYCSPGYCQKQCPGPYPEGRCGWQANGKSCPTGTGQCCSNGGWCGTTSDYCASKNCQSQCKLPSPPPPPPPPSPPPPSPPSPPPPSPPPPPPPSPPPPSPPPPSPSPPPPPASPPPPPPALPYPQCGIKKGGGKCIKTGECCSIWGWCGTTNAYCSPGYCQKQCPGPYPEGRCGWQANGKSCPTGTGHCCSNAGWCGTTSDYCAPVNCQAQCNTTTLTSPIKNRMRGIESFMLNVV | -0.582 | 2.12 | 2.12 | -0.593 | -0.595 | -0.584 | -0.586 | 1.35 | 2.26 | -0.564 | 2.18 | -0.589 | 2.22 | -0.578 | -0.58 | -0.591 |  |  |  |  |  |  |  |  |  |  |  |  |  |  |  | 
MMR (Homo sapiens), P22897 (protein) MRLPLLLVFASVIPGAVLLLDTRQFLIYNEDHKRCVDAVSPSAVQTAACNQDAESQKFRWVSESQIMSVAFKLCLGVPSKTDWVAITLYACDSKSEFQKWECKNDTLLGIKGEDLFFNYGNRQEKNIMLYKGSGLWSRWKIYGTTDNLCSRGYEAMYTLLGNANGATCAFPFKFENKWYADCTSAGRSDGWLWCGTTTDYDTDKLFGYCPLKFEGSESLWNKDPLTSVSYQINSKSALTWHQARKSCQQQNAELLSITEIHEQTYLTGLTSSLTSGLWIGLNSLSFNSGWQWSDRSPFRYLNWLPGSPSAEPGKSCVSLNPGKNAKWENLECVQKLGYICKKGNTTLNSFVIPSESDVPTHCPSQWWPYAGHCYKIHRDEKKIQRDALTTCRKEGGDLTSIHTIEELDFIISQLGYEPNDELWIGLNDIKIQMYFEWSDGTPVTFTKWLRGEPSHENNRQEDCVVMKGKDGYWADRGCEWPLGYICKMKSRSQGPEIVEVEKGCRKGWKKHHFYCYMIGHTLSTFAEANQTCNNENAYLTTIEDRYEQAFLTSFVGLRPEKYFWTGLSDIQTKGTFQWTIEEEVRFTHWNSDMPGRKPGCVAMRTGIAGGLWDVLKCDEKAKFVCKHWAEGVTHPPKPTTTPEPKCPEDWGASSRTSLCFKLYAKGKHEKKTWFESRDFCRALGGDLASINNKEEQQTIWRLITASGSYHKLFWLGLTYGSPSEGFTWSDGSPVSYENWAYGEPNNYQNVEYCGELKGDPTMSWNDINCEHLNNWICQIQKGQTPKPEPTPAPQDNPPVTEDGWVIYKDYQYYFSKEKETMDNARAFCKRNFGDLVSIQSESEKKFLWKYVNRNDAQSAYFIGLLISLDKKFAWMDGSKVDYVSWATGEPNFANEDENCVTMYSNSGFWNDINCGYPNAFICQRHNSSINATTVMPTMPSVPSGCKEGWNFYSNKCFKIFGFMEEERKNWQEARKACIGFGGNLVSIQNEKEQAFLTYHMKDSTFSAWTGLNDVNSEHTFLWTDGRGVHYTNWGKGYPGGRRSSLSYEDADCVVIIGGASNEAGKWMDDTCDSKRGYICQTRSDPSLTNPPATIQTDGFVKYGKSSYSLMRQKFQWHEAETYCKLHNSLIASILDPYSNAFAWLQMETSNERVWIALNSNLTDNQYTWTDKWRVRYTNWAADEPKLKSACVYLDLDGYWKTAHCNESFYFLCKRSDEIPATEPPQLPGRCPESDHTAWIPFHGHCYYIESSYTRNWGQASLECLRMGSSLVSIESAAESSFLSYRVEPLKSKTNFWIGLFRNVEGTWLWINNSPVSFVNWNTGDPSGERNDCVALHASSGFWSNIHCSSYKGYICKRPKIIDAKPTHELLTTKADTRKMDPSKPSSNVAGVVIIVILLILTGAGLAAYFFYKKRRVHLPQEGAFENTLYFNSQSSPGTSDMKDLVGNIEQNEHSVI | -0.435 |  |  |  |  |  |  |  |  |  |  |  |  |  |  |  | -0.234 | -0.407 | 2.96 | -0.37 | 0.283 | 3.67 | 3.5 | 3.58 | -0.453 | 0.013 | 3.57 | -0.344 | -0.439 | -0.418 | -0.155 | -0.397
